Compound activity deposited in PubChem by National Center for Advancing Translational Sciences (NCATS).
The list is not random: actives were taken first. Their share in the collection is about 9%.
IMPase inh: qHTS Assay for Identifying the Cell-Membrane Permeable IMPase Inhibitors; AID 901, 2007; inhibition (IP1 accumulation), % at 46.1 µM; 120,000 tested, under 10 active; Inositol monophosphatase 1 (Rattus norvegicus), P97697; CHO-M1 cells, IP1 accumulation, HTRF TR-FRET ratio; active = well fitted curve in the direction sought with a large enough effect in the signal ratio, not every such curve was filed as active; inconclusive = small, poorly fitted or top-dose-only effect, or a change in a side signal; inactive = no such curve, though single readings can be large or run the other way; the % refers to the signal ratio;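 also: cells stimulated with carbachol in lithium chloride buffer; higher means more IMPase inhibition seen as more IP1 and lower FRET ratio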
Target sequence (P97697 whole entry, looked up): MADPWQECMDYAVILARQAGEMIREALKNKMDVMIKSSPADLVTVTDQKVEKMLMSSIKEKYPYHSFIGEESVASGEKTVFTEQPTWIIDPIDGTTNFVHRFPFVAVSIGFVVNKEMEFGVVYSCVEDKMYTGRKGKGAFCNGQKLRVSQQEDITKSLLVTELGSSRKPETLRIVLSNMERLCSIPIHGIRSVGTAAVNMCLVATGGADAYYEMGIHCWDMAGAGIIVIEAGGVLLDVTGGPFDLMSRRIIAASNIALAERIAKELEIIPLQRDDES
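Elevated IP1 in lysates lowers TR-FRET signal (665/620 ratio and 620 channel reported). Cells were CHO-M1, given carbachol (50 uM as added) plus 50mM LiCl, pH 7.4, 30 min, 37C; compounds titrated up to 46 uM; AC50 by Hill equation.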
HPGD inh: qHTS Assay for Inhibitors of HPGD (15-Hydroxyprostaglandin Dehydrogenase). purified HPGD, NADH fluorescence kinetic, PGE2 substrate. Potency, µM, usual class: inhibitors. 150,000 tested, 4.3% active. AID 894, 2007
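NADH formation kinetics: reaction with 30 uM PGE2 and 1 mM NAD+ (final), 20 nM enzyme, Tris-HCl pH 8 with Tween 20, after 15 min compound preincubation at room temperature. Fluorescence change, last versus first of five reads.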
ALDH1A1 inh: qHTS Assay for Inhibitors of Aldehyde Dehydrogenase 1 (ALDH1A1) | Purified ALDH1A1, NADH fluorescence, propionaldehyde substrate | AID 1030, 2008 | 220,000 tested, 7.3% active | Potency, µM (highest dose often 75.3 µM), hits mostly inhibitors
Target sequence (P00352 whole entry, looked up): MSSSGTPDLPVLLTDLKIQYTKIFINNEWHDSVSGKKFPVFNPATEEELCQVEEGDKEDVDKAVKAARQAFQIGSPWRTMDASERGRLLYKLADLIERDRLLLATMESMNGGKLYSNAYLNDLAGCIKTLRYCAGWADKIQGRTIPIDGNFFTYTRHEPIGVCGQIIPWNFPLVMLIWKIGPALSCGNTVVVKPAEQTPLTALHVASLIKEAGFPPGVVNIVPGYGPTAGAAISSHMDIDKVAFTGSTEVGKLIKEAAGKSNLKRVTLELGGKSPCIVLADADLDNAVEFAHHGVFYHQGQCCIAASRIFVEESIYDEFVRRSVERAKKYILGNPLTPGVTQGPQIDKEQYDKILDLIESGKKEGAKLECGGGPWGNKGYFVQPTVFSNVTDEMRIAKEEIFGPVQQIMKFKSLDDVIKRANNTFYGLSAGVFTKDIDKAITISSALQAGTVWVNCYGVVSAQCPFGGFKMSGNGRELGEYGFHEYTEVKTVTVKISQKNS
Of the large screens only hits and unclear results are named; the others gave an inactive call. Unless noted, calls follow the shape of the dose curve; as a rule, active = well fitted inhibition curve with a large enough effect (not every such curve was filed as active); inconclusive = small, poorly fitted or top-dose-only effect, or another doubt; inactive = no such curve, though single readings can be large or run the other way.

N=c1sc2ccccc2n1-c1ccccc1	none
Cc1ccc(NC(=O)CC2Nc3cc(C)c(C)cc3NC2=O)c(C)c1 (centres undefined)	none (no result: HPGD inh, ALDH1A1 inh)
Cc1sc2nc(SCC(=O)NCc3ccco3)n(-c3ccccc3)c(=O)c2c1C	none
CCOC(=O)c1c(NC(=O)CSc2nnc(-c3ccco3)o2)sc(C)c1C	ALDH1A1 inh 8.9µM
NC(=O)c1cc2cc(Cl)ccc2oc1=Nc1cccc(C(F)(F)F)c1	none (no result: IMPase inh)
Cc1ccc(S(=O)(=O)N2CCN(C(=O)C3Cc4ccccc4CN3C(=O)c3ccco3)CC2)cc1 (centres undefined)	ALDH1A1 inh 8.91µM
CCN(CC(=O)Nc1ccc2c(c1)OC(F)(F)O2)Cc1nc2ccccc2c(=O)[nH]1	ALDH1A1 inh inconclusive
COc1cc(OC)c(OC)cc1CNC1CCCCCC1	none
O=C(CCNc1ccc(F)c(Cl)c1)c1ccco1	ALDH1A1 inh 3.5µM
CC(=O)NCCNS(=O)(=O)c1ccc(C)c([N+](=O)[O-])c1	none (no result: IMPase inh, HPGD inh)
Cc1ccccc1NC(=O)C1c2cccc[n+]2CC(=O)N1c1c(C)cccc1C (centres undefined)	ALDH1A1 inh 11µM
Cc1ccc(N=C2NC(=O)CS2)cc1	HPGD inh inconclusive
CC(=O)Nc1cccc(NC(=O)CSc2ncc(-c3ccc(Cl)cc3)n2Cc2ccco2)c1	none
CCC(C)C(NC(=O)c1ccccc1NC(=O)c1ccco1)C(=O)NC1CCCCC1 (centres undefined)	none
Cc1ccc2ccc(S(=O)(=O)n3nc(C)cc3C)cc2c1	HPGD inh inconclusive, ALDH1A1 inh 0.89µM
O=C(CCN1C(=O)c2ccccc2C1=O)NCc1ccco1	ALDH1A1 inh inconclusive
CN(Cc1ccon1)Cc1cn(C)nc1-c1cccc(Cl)c1	none (no result: IMPase inh, HPGD inh)
N[C@@H](C(=O)O)[C@@H](CC(=O)O)c1ccc(Cl)cc1	none (no result: IMPase inh, HPGD inh)
c1ccc(OCc2nn3c(-c4ccco4)nnc3s2)cc1	none
CCOCCCNCC(=O)NCC1CCCCC1	none (no result: IMPase inh, HPGD inh)
O=C(NCCc1ccccc1)C1CCN(c2ncccn2)CC1	none (no result: IMPase inh, HPGD inh)
CCC(=O)Oc1ccc(NC(=O)CSCc2ccccc2)cc1	none (no result: IMPase inh, HPGD inh)
CCc1ccc(C(=O)COC(=O)c2cncc(Br)c2)cc1	none (no result: IMPase inh, HPGD inh)
O=P(C1=C(N2CCOCC2)/C(=C\c2ccccc2)CC1)(N1CCOCC1)N1CCOCC1	none
Cn1c(=O)c([N+](=O)[O-])c(NCc2ccccc2)c2ccccc21	HPGD inh 6.31µM, ALDH1A1 inh 15.8µM
CCOC(=O)c1c(N)sc(C(=O)N2CCCC(C(N)=O)C2)c1C (centres undefined)	ALDH1A1 inh inconclusive (no result: IMPase inh)
COc1ccc(/C=N/Nc2ccccc2)cc1Cn1nc(C)c([N+](=O)[O-])c1C	none
COc1ccccc1C(O)(C(=O)NN(C)c1ccccc1)c1ccccc1OC	none
C=CCn1c(SCc2nc3sc(C(=O)O)c(C)c3c(=O)[nH]2)nnc1-c1ccc(C(C)(C)C)cc1	ALDH1A1 inh 20µM (no result: IMPase inh, HPGD inh)
Oc1ccc2ccccc2c1N=Nc1ccccn1	HPGD inh 32µM, ALDH1A1 inh inconclusive
CCCCn1c(CN2CCN(C(=O)c3ccco3)CC2)nc2c1c(=O)n(C)c(=O)n2C	ALDH1A1 inh 22.4µM
O=C(Nc1cccc(-c2cn3ccccc3n2)c1)c1ccccc1	none (no result: IMPase inh, HPGD inh)
CCCCC(=O)Nc1ccc(NC(=S)NC(=O)c2cccs2)cc1OC	ALDH1A1 inh 20µM (no result: IMPase inh)
Cn1nnnc1SCC(=O)Nc1ccccc1Cl	none
CCN1C(=O)[C@H]2[C@H]3[C@H](O)[C@H](O)C/C(=N\O[C@H](C)c4cn([C@H](CO)Cc5ccccc5)nn4)[C@@H]3CC[C@H]2C1=O	none (no result: IMPase inh)
Cc1n[nH]c(=S)n1/N=C/c1ccccc1	HPGD inh inconclusive (no result: IMPase inh)
O=C(c1cccc(F)c1)N1CCC2(CCCN(c3ccccn3)C2)CC1	ALDH1A1 inh inconclusive (no result: IMPase inh)
CC(=O)Nc1ccc(S(=O)(=O)N2CCSC2C(=O)O)cc1 (centres undefined)	ALDH1A1 inh 18µM
O=c1cnc2cnc(N3CCOCC3)nc2n1CCc1ccccc1	none (no result: IMPase inh, HPGD inh)
Cc1cccc(N=Nc2c(C)nn(-c3ccccc3)c2N)c1C	HPGD inh 16µM (no result: IMPase inh)
CCOC(=O)c1c(NC(=O)CNCCOC)sc2c1CCCC2	IMPase inh inconclusive, ALDH1A1 inh 25.1µM
Cc1noc(C)c1C(=O)N1CCC2(CCCN(Cc3nccs3)C2)CC1	none (no result: IMPase inh)
Cc1ccc(NC(=S)N/N=C2\CC3CC=CC23)c(C)c1 (centres undefined)	ALDH1A1 inh 25µM (no result: IMPase inh, HPGD inh)
Cc1nc2ccc(NC(=O)Nc3ccnc4cccnc34)cc2o1	ALDH1A1 inh inconclusive
O=C(CSc1nc2[nH]ncc2c(=O)[nH]1)c1ccc(Cl)cc1	ALDH1A1 inh 2.51µM (no result: IMPase inh, HPGD inh)
O=C(NC1CCCCC1)c1ccc(CNc2ccccc2)o1	ALDH1A1 inh inconclusive
CCOC(=O)c1ccc(NC(=O)CC2Sc3ccc(C(F)(F)F)cc3NC2=O)cc1 (centres undefined)	none (no result: HPGD inh, ALDH1A1 inh)
COc1ccc(CCNC(=O)CSc2ccsc2[N+](=O)[O-])cc1OC	none (no result: IMPase inh, HPGD inh)
c1cncc(-c2nn3c(Cn4cnc5ccccc54)nnc3s2)c1	HPGD inh 3.16µM, ALDH1A1 inh 1µM
CCC(CC)C(=O)Nc1nnc(SCC(=O)NC(C)(C)C)s1	none (no result: IMPase inh, HPGD inh)
O=C(Nc1ccc(NC(=S)NC(=O)c2cccs2)cc1)c1ccco1	none (no result: IMPase inh, HPGD inh)
O=C(C1CCCN(S(=O)(=O)c2ccccc2[N+](=O)[O-])C1)N1CCN(c2ccccc2)CC1 (centres undefined)	ALDH1A1 inh inconclusive
Nc1nc(Nc2ccccc2)nc(N2CCOCC2)c1[N+](=O)[O-]	ALDH1A1 inh 12.6µM (no result: IMPase inh)
O=C(NCCC1=CCCCC1)c1ccc(Br)o1	ALDH1A1 inh 3.5µM
COc1cc(NC(=O)C2CCC(CNc3c(N4CCC(C)CC4)c(=O)c3=O)CC2)cc(OC)c1 (centres undefined)	none
CCN1CCCc2cc(CN(CCN3CCOCC3)C(=S)Nc3ccc(C)cc3)ccc21	ALDH1A1 inh 6.31µM (no result: IMPase inh, HPGD inh)
CCN(CC)CC(=O)NN=C(c1ccccc1)c1ccccc1	ALDH1A1 inh inconclusive
O=[n+]1c2c(n([O-])c3ccccc31)CCCC2	none
O=C(CSc1nnnn1C1CCCCC1)NCc1ccccc1	ALDH1A1 inh inconclusive
CCN(CC)C(=S)NC(=O)Cc1ccccc1	none (no result: IMPase inh, HPGD inh)
O=C1C[C@@H]2CCN3C(=O)CCC[C@@H]([C@H]23)[C@@H]1Cc1ccccc1	ALDH1A1 inh 16µM (no result: IMPase inh)
CC(C)NS(=O)(=O)c1ccc(CCC(=O)NCc2ccncc2)cc1	none (no result: IMPase inh, HPGD inh)
CCOC(=O)N1CCN(C(=O)CSc2ccc3nnc(CCNC(=O)c4ccccc4)n3n2)CC1	none (no result: IMPase inh, HPGD inh)
Cc1ccc(-c2n[nH]c(=S)n2/N=C/c2ccc(C)s2)cc1	HPGD inh 3.98µM
O=C(NNC(=S)Nc1ccc(Cl)cc1Cl)C1CC1	ALDH1A1 inh inconclusive (no result: IMPase inh)
COc1ccc(Cc2n[nH]c(=S)n2N)cc1OC	ALDH1A1 inh 10µM (no result: IMPase inh, HPGD inh)
Cn1nnnc1SCC(=O)c1cccs1	ALDH1A1 inh inconclusive
CCn1c(SCC(=O)Nc2ccc3c(c2)c2ccccc2n3CC)nnc1-c1cnccn1	none
COc1cc([N+](=O)[O-])cc2cc(C(=O)N3CCCC3)c(=O)oc12	none (no result: IMPase inh, HPGD inh)
O=S(=O)(Nc1ccc(O)c(Sc2nc3ccccc3s2)c1)c1ccc(Cl)cc1	ALDH1A1 inh inconclusive (no result: HPGD inh)
CC(C)(C)C(=O)NC(=S)N1CCc2ccccc21	ALDH1A1 inh 11µM (no result: IMPase inh, HPGD inh)
